ChEMBL document CHEMBL4888484, “Replenishing the malaria drug discovery pipeline: Screening and hit evaluation of the MMV Hit Generation Library 1 (HGL1) against asexual blood stage Plasmodium falciparum ,using a nano luciferase reporter read-out” (2022)
About 420 (8.8%) of roughly 4,800 compounds showed an effect of 50% or more. The sample as a whole holds a higher share of strong results than the screen did.

Test system: Plasmodium falciparum
Test: Confirmatory screen in NF54 nanoGlo assay, in single point, at 2uM, 72h
Type: functional, Erythrocyte
Settings: timepoint 72 hour

| SMILES | % Inhibition [%] |
| --- | --- |
| Cc1ccc(S(=O)(=O)Nc2ccc(Oc3ccc(NS(=O)(=O)c4ccc(C)cc4)cc3)cc2)cc1 | 3 |
| NC(=O)C1CCN(CCC(=O)N2CCc3cc4ccc3[C@@H]2c2cccc(c2)OCCCNC(=O)c2cc(ccc2O)O4)CC1 | 96 |
| Cc1ccc2nc3c(c(N)c2c1)CCCCN3C | -10 |
| CC(C)(C)OC(=O)NC1CCN(c2ncc(C(=O)NCc3ccc(F)c(Cl)c3)c(N)n2)CC1 | -17 |
| Cc1ccc(S(=O)(=O)Nc2ccccc2-c2nnc(-c3c(NS(=O)(=O)c4ccc(C)cc4)ccc4ccccc34)o2)cc1 | -14 |
| CN(Cc1ccc(F)c(F)c1)S(=O)(=O)C[C@H]1CCN(C(=O)OCc2ccccc2)C1 | -10 |
| O=C(O)C1CC=CCC1C(=O)N1CCCCCC1 (centres undefined) | 2 |
| CC[C@@H](CO)NCc1cccc(OC)c1OCC(=O)NC(C)(C)C | -8 |
| Cc1cccc(NC(=O)C(=O)N(C)[C@H]2CCCc3c2cnn3C)c1F | -17 |
| CCC(CC)c1ccc([C@H]2N(C(=O)c3ccc(C)cc3)CCN2S(=O)(=O)c2ccccc2)cc1 | -2 |
| COc1ccc(C)cc1NC(=O)C[C@H]1CCN(S(C)(=O)=O)C1 | 0 |
| Cc1c(C2=NO[C@H]3C(=O)N(c4ccc5ccccc5c4)C(=O)[C@@H]23)cnn1C | 0 |
| COc1ccnc(CN2CCC[C@H](c3nc(-c4ccccc4)c[nH]3)C2)c1OC | 67 |
| CN(C(=O)c1ccccc1Br)C(C)(C)C | -10 |
| O=C(COc1ccccc1)N1CC(n2cnnc2C2CC2)C1 | -11 |
| O=C(Nc1ccc(N2CCOCC2)cc1)Nc1ccc(F)cc1F | 1 |
| COc1ccc(-c2nccn3cc(C(=O)NCCN(C)C4CCCCC4)nc23)cc1 | 6 |
| Cn1ccc(CN2CCN(c3ccccc3)CC2)n1 | 1 |
| Cc1ccc(Cl)c(OCn2ccc(C(=O)Nc3ccc(Br)cn3)n2)c1 | -16 |
| CC(=O)c1cccc(NC(=O)Cn2c(=O)n(CCc3ccccc3)c(=O)c3ccccc32)c1 | 7 |
| CCCN1CCN(CC(=O)Nc2sccc2C#N)c2cc(F)ccc21 | 2 |
| Cc1nn(-c2nc3ccccc3[nH]2)c(O)c1CCC(C)C | 68 |
| CC(=O)N(c1ccccc1)[C@H]1C[C@@H](C)N(C(=O)C(F)(F)F)c2ccccc21 | 9 |

| SMILES | % Inhibition [%] |
| --- | --- |
| COc1ccc(Cl)cc1NC(=O)Cc1c(C)nc2nc(-c3ccccc3C)nn2c1C | -2 |
| CN(CC(=O)Nc1ncccn1)S(=O)(=O)c1ccc2c(c1)OCCCO2 | -7 |
| CC(C)Cn1ncnc1COC(=O)c1cccnc1 | -1 |
| CC[C@@H](CO)NC(=O)Nc1cccc(C)c1 | 5 |
| Cc1cc(N2C(=O)CCS2(=O)=O)cc(C)c1S(=O)(=O)NCc1ccccn1 | 2 |
| Cc1cc(N2C(=O)CCS2(=O)=O)ccc1S(=O)(=O)NC1CCCC1 | 7 |
| COc1ccc(CNC(=O)[C@H](C)n2ccc3cc(S(=O)(=O)N4CCCC4)ccc32)cc1OC | 0 |
| CCc1ccc(C2=Nc3cccnc3N(CC(=O)Nc3c(C)cc(C)cc3C)C(=O)C2)cc1 | -4 |
| Cc1ccc(C)c(S(=O)(=O)NCCNc2ccc(Nc3ccncc3)nn2)c1 | 28 |
| O=C(NC[C@H]1CCCO1)N1CCN(c2nccs2)C(=O)C1 | 1 |
| Cc1nn(C)cc1NC(=O)N[C@H]1CCCC[C@@H]1O | -9 |
| O=C(Nc1cccc2cccnc12)c1ccccn1 | 80 |
| Cc1ccc(NC(=O)Nc2cccc(-c3ccc(N4CCN(C)CC4)nn3)c2)cc1C | 10 |
| CCn1cc(C(=O)O)c(=O)c2cc(F)c(N3CCN(S(=O)(=O)c4ccccc4)CC3)cc21 | -10 |
| CC(NC(=O)N[C@@H]1C=C[C@H](CO)C1)c1ccncc1F (some centres undefined) | 2 |
| O=C(Cn1cccn1)N1CC(c2nc(-c3ncccn3)no2)C1 | 5 |
| O=C(NCc1cccc(Br)c1)c1ccc(Cl)c(-n2cnc3cccnc32)c1 | -1 |
| CN(C(=O)Cc1cc(Br)ccc1F)c1nncn1C | 9 |
| O=C(c1cccs1)N1CCN(C2CCCCCC2)CC1 | 1 |
| COCc1cc(F)ccc1NC(=O)NC1CCN(c2cc(C)nc(C)n2)CC1 | -5 |
| C[C@H](C#N)CNc1ncc(Br)cn1 | 1 |
| CC[n+]1c(/C=C/N(C)c2ccccc2)oc2ccccc21 | 80 |
| CC(C)(CC(=O)Nc1ccc2oc(C3CC3)nc2c1)C(=O)O | -2 |

| SMILES | % Inhibition [%] |
| --- | --- |
| Cc1nnc(O)c(CNC(=O)COC2CCCC(C)C2)c1C (centres undefined) | -7 |
| COc1ccc(COC(=O)c2cccnc2C)cn1 | -9 |
| Cn1cc(CNC(=O)NCC2(Cc3ccccc3)CCC2)cn1 | -4 |
| O=C(O)C1Cc2c([nH]c3ccccc23)C(/C=C/c2ccccc2)N1 (centres undefined) | -1 |
| Fc1ccccc1N1CCN(c2c3c(nc4nc(Cc5ccc(Cl)cc5)nn24)CCCC3)CC1 | -11 |
| CC(C)Nc1nc2nonc2n2cnnc12 | 69 |
| O=C(Cc1ccc(F)cc1F)N1CCc2[nH]nc(C(=O)N3CCN(c4ccccc4)CC3)c2C1 | 3 |
| Cc1ccnc2nc(C(=O)N(C)c3ccc(Cl)cn3)nn12 | 16 |
| Cc1ccc(C(=O)N(Cc2cccc(F)c2)c2ccc(CC(=O)N[C@@H](C)c3ccccc3)cc2)cc1 | 81 |
| CC(C)n1cc(CN[C@@]2(CO)CCCc3ccccc32)cn1 | -5 |
| COc1ccc(NC(=O)CN2N=C(C(=O)Nc3ccc(F)cc3)CCC2=O)cc1 | -7 |
| COc1ccc2c(O)cc(-c3ccccc3)nc2c1 | -2 |
| CCc1ccc(C2=C[C@@H](c3cccc(OC)c3)n3ncc(C(=O)Nc4ccc(C)cc4)c3N2)cc1 | 70 |
| Nc1ncn(C(=O)c2ccc(Cl)cc2)n1 | -14 |
| O=C(Nc1cc(-c2onc3c2CCCC3)cc(C(F)(F)F)c1)c1cncc(Br)c1 | 95 |
| CC1CC(C(=O)Nc2[nH]c(=O)ncc2F)CC(C)(C)C1 (centres undefined) | 92 |
| COc1ccc(S(=O)(=O)N2CCN(Cc3noc(CCC(=O)N(C)Cc4ccccc4)n3)CC2)cc1 | -6 |
| CC1(C)Cc2nc3ccccc3c(NCc3ccccc3)c2[C@@H](O)C1 | 44 |
| O=C(CNC(=O)[C@H]1CC[C@H](CNS(=O)(=O)c2ccccc2)CC1)N1CCN(c2ccccc2)CC1 | 4 |
| Cc1cc(=O)n(CC(=O)Nc2ccc(Cl)c(C(F)(F)F)c2)c(-c2ccc(F)cc2)n1 | -6 |
| Cc1ccc(S(=O)(=O)Cc2nc(-c3ccc(C(=O)NCc4ccc(C)o4)cc3)oc2C)cc1 | -18 |
| Fc1cccc(Br)c1C1CC(c2cccnc2)Nc2ncnn21 (centres undefined) | -9 |
| C[C@H](N)c1ccc(Nc2ncc3cc(-c4ccncc4)ccc3n2)cc1 | 93 |
